Compound activity deposited in PubChem BioAssay by National Center for Advancing Translational Sciences (NCATS).
CtBP-E1A blk = CtBP/E1A binding inhibition. AlphaScreen GST-E1A/His-CtBP binding, 1536-well; hits give low values. activity change, % (no concentration beside the values). 340,000 tested, 0.49% active; in the data active = activity change below about -65%; inconclusive = mostly about -30% to -63%
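GST-E1A and His-tagged CtBP (125 nM each as 5X stock) were preincubated with pin-transferred compound for 2 h at 37 °C in the dark, then glutathione donor and nickel acceptor beads were added for 1 h before AlphaScreen reading.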
Six1-Eya2 blk = blocks human Six1 binding to Eya2 | Q15475+O00167 | AlphaScreen GST-Six1/His-Eya2 binding, biochemical; hits give low values | activity change, % (concentration not given with the values) | 360,000 tested, 0.56% active | AID 651725; in the data active = activity change below about -65%; inconclusive = mostly about -30% to -63%
Target sequence (O00167 whole entry, looked up): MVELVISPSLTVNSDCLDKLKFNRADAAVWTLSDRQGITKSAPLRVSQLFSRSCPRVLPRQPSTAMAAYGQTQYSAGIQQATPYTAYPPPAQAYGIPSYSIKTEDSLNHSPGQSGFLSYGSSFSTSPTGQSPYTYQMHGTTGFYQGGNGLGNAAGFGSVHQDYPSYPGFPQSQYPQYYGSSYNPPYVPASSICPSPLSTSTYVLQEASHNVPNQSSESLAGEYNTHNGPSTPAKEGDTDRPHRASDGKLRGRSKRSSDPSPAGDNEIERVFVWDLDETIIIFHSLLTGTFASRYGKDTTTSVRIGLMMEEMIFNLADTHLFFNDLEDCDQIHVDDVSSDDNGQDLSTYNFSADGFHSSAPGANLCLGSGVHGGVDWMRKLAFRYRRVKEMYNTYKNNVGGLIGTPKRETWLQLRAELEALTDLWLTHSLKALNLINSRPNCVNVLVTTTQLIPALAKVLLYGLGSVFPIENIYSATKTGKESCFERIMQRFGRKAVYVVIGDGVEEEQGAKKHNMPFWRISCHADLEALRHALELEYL
Target sequence (Q15475 whole entry, looked up): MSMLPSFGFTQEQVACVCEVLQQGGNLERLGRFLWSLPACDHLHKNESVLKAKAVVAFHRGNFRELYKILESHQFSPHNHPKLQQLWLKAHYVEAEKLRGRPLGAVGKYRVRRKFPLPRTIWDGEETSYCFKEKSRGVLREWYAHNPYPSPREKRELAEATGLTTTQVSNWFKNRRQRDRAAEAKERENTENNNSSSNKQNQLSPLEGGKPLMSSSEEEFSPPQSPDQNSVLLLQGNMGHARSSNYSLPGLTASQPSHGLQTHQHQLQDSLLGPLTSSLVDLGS
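Homogeneous AlphaScreen proximity assay pairing GST-Six1 with His-tagged Eya2 (added as 5X mix: 250 nM and 500 nM) in 50 mM Tris pH 8.0, 300 mM NaCl, 1 mM TCEP. Glutathione donor and nickel acceptor beads; 1 h, 37 °C, dark.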
L3MBTL1 block = blocks human L3MBTL1. AlphaScreen L3MBTL1–H3K9me1 peptide binding. AID 485360. Potency, µM (series often up to 57.1 µM), inactives show top-dose activity, negative = inhibition, usual class: inhibitors. 230,000 tested, 0.66% active; note: potency is the fitted concentration of half-maximal effect; nearly all actives have a fitted effect of over 60% in size
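L3MBTL1 (50 nM) pre-complexed 30 min with biotinylated H3(1-15)K9me1 peptide (75 nM), then compounds added for 30 min at room temperature; AlphaScreen streptavidin donor/nickel chelate acceptor beads (10 ug/mL final) read after 30 min dark incubation.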
USP2a inh = inhibitors of human ubiquitin-specific protease USP2a. O75604. USP2 core, Ub-CHOP2 coupled fluorogenic reporter, 485/531. Potency, µM (doses to about 38.3 µM), without a hit: top-dose activity change, negative = inhibition, usual class: inhibitors. 330,000 tested, 0.01% active. AID 463254;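 note: potency is the fitted concentration of half-maximal effect; plate controls were DMSO wells for no effect and full inhibition by NEM control for full effect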
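USP2 core (10nM final) preincubated 30min RT with compound in 20mM Tris-HCl pH 8.0, 2mM CaCl2, 2mM beta-mercaptoethanol, 0.05% CHAPS; 25nM Ub-CHOP2 plus 25nM reporter substrate added, fluorescence (Ex485/Em531) read after 60min.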
Eya2 inh = blocks the phosphatase activity of human Eya2. O00167. recombinant Eya2, OMFP fluorescence dephosphorylation (OMFP is methylfluorescein phosphate). Potency, µM (series often up to 76.9 µM), without a hit: at the highest dose activity, negative = inhibition, usual class: inhibitors. 330,000 tested, 0.006% active; note: potency is the fitted concentration of half-maximal effect
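Eya2 protein (added as 0.2 uM solution) was preincubated with compound for 10 min at ambient temperature in 50 mM HEPES pH 7.5, 50 mM NaCl, 5 uM MgCl2, 0.05% BSA, 1 mM DTT. OMFP (added at 50 uM) then reacted 10 min; fluorescence read at 485/525 nm.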
uPA generation = blocks generation of uPA at the cell surface. cell surface uPA generation assay, qHTS. Potency, µM (series often up to 38.3 µM), for inactives: at the highest dose activity change, negative = inhibition, most hits filed as inhibitors. 330,000 tested, 0.31% active. AID 540303; active = well fitted inhibition curve with a large enough effect; inconclusive = small, poorly fitted or top-dose-only effect; inactive = no such curve, though single readings can be large or run the other way; tested in mouse RAW 264.7 cells; note: potency is the fitted concentration of half-maximal effect; nearly all actives have a fitted effect of over 55% in size
An asterisk follows results filed as active; ? = inconclusive; nt = no result shown. Compounds with a hit are over-represented: about 1.2% of the library has one in this group of screens. Unless noted, calls come from the whole dose curve; as a rule, active = well fitted curve in the direction sought with a large enough effect; inconclusive = small, poorly fitted or top-dose-only effect, or another doubt; inactive = no such curve, though single readings can be large; an effect the other way counts as inactive or inconclusive. Unless noted, % is set by controls: 0 for no effect and ±100 for the full control effect.

SMILES	CtBP-E1A blk	Six1-Eya2 blk	L3MBTL1 block	USP2a inh	Eya2 inh	uPA generation
C=CCN1C(=O)NC(=O)/C(=C/c2cnc(SC)nc2)C1=O	5.8	0.0	1.8%	5.0%	-29.4%	1.3%
Oc1ccc(CCNc2ncnc3ccc(Cl)cc23)cc1	-1.5	-6.6	nt	-0.3%	3.3%	?
O=[N+]([O-])c1cccc(O)c1	0.1	2.7	0.8%	1.1%	-6.0%	12.4%
Clc1cccc(Cl)c1/C=C/c1ccn[nH]1	-25.2	-13.2	nt	1.2%	2.6%	?
CC(=NNC(=S)N1CC2CCC(CC2)C1)c1nccs1	-96.5*	-89.3*	nt	nt	nt	-10.2%
CC(C)c1ccc(/C=C2\SC(=S)N(CCC(=O)N3CCCCC3CCO)C2=O)cc1 (centres undefined)	nt	-13.2	nt	-1.8%	4.4%	?
Nc1c(C(=O)NCc2ccco2)c2nc3ccccc3nc2n1CCN1CCOCC1	-73.3*	?	nt	-1.0%	11.3%	nt
Cc1cc(N(C)C)ccc1N=Nc1ccc(N)cc1	-73.8*	-76.7*	nt	nt	nt	?
O=C(O)C1C2CCC(O2)C1C(=O)Nc1cccc(Br)c1 (centres undefined)	nt	-2.6	1.3%	-1.6%	?	11.2µM*
C=CCn1c(O)c(N=Nc2c(C)n(C)n(-c3ccccc3)c2=O)c(=O)[nH]c1=S	-86.9*	-91.1*	20µM*	-0.4%	1.3%	-8.0%
Nc1nonc1C(=O)N/N=C/c1ccc([N+](=O)[O-])o1	0.0	?	35.5µM*	0.2%	0.9%	-13.1%
NC(=O)c1cc([N+](=O)[O-])cc([N+](=O)[O-])c1	5.3	-4.5	nt	nt	nt	-1.8%
Oc1ccccc1/C=N/NP(=S)(c1ccccc1)c1ccccc1	-19.4	-14.5	42.6%	-9.1%	8.3%	4.7%
O=C(NC1(Cc2ccccc2)CCN(Cc2ccc(-c3ccccc3)cc2)C1=O)c1ccccc1 (centres undefined)	3.0	-7.4	-9.3%	1.1%	11.8%	?
COc1cc(-c2cccc([C@H]3[C@@H]4C=CC[C@@H](C)[C@@H]4C(=O)N3Cc3ccccc3)c2)cc(OC)c1OC	-21.6	-12.4	-0.8%	-1.3%	-27.3%	?
Cc1c(N=Cc2c(O)n(Cc3ccc(F)cc3)c(=O)[nH]c2=O)c(=O)n(-c2ccccc2)n1C	7.7	-2.1	nt	3.6%	2.9%	-0.5%
O=C1CN=C(c2ccccc2)c2c(sc3c2CCCC3)N1	1.4	-1.5	nt	-3.5%	0.4%	4.47µM*
CC(C)=CCC/C(C)=C/CNC(=O)C[C@H]1C[C@H](C(=O)N(C(C)C)C(C)C)[C@@]2(C)c3[nH]c4cc(-c5ccco5)ccc4c3CCN2C1=O	-1.7	-16.7	-27.3%	1.8%	3.2%	?
Cc1cc(C(=O)Nc2ccc3c(c2)OCCO3)nn1C(C)(C)C	-13.8	-5.9	-18.5%	0.2%	-6.9%	-24.8%
COC(=O)C1=C(c2ccc3ccccc3c2)C[C@@H]2CC[C@H]1N2C(=O)NCc1ccc(C(F)(F)F)cc1	-1.9	3.2	2.5%	-6.9%	-13.2%	11.2µM*
COC(=O)N1C(=O)[C@@](c2ccc(OC)cc2)(C(C)C)N1C(=O)OC	-21.0	-2.3	-2.5%	-1.3%	0.2%	6.31µM*
N[C@@H](Cc1cc(I)c(O)c(I)c1)C(=O)O	-26.5	-23.6	4.8%	1.0%	4.6%	?
O=C1CN=C(c2cccs2)c2c(sc3c2CCCC3)N1	-5.4	-3.3	-6.7%	1.5%	0.4%	nt
CC(C)(C)c1cc([N+](=O)[O-])cc(C(C)(C)C)c1O	2.0	-1.6	?	-6.0%	-5.7%	7.94µM*
C=CC[C@@H](Cc1ccc(F)cc1)C(=O)OC[C@H]1CCCN1C(=O)[C@H](CC=C)CC(=O)N[C@H](CO)Cc1ccccc1	-14.9	-2.6	36.3%	-17.2%	-21.3%	23.7%
SMILES	CtBP-E1A blk	Six1-Eya2 blk	L3MBTL1 block	USP2a inh	Eya2 inh	uPA generation
CN1CCN(c2ccc(CNS(=O)(=O)Cc3cccc(C(F)(F)F)c3)cc2)CC1	nt	0.6	-7.9%	7.1%	?	?
Nc1c(C(=O)Nc2ccc3c(c2)OCCO3)nnn1CCc1ccccc1	1.1	-2.8	nt	?	4.0%	7.94µM*
CC(C)n1c(=O)c(C=Nc2ccc(Cl)cc2)c(O)n(Cc2ccco2)c1=O	nt	nt	2.6%	0.2%	-0.8%	nt
Cc1c(N=Nc2c(O)[nH]c(=S)[nH]c2=O)c(=O)n(-c2ccccc2)n1C	-93.0*	-83.8*	?	4.4%	-6.1%	-9.8%
O=[N+]([O-])c1cc(S(=O)(=O)c2ccc(O)c([N+](=O)[O-])c2)ccc1O	-15.7	?	10µM*	0.9%	9.5%	2.5%
CC[C@@]1(c2ccccc2OC)ON(c2ccccc2C(F)(F)F)C1=O	16.8	10.1	42.0%	-2.2%	-24.2%	?
Cc1ccc2[nH]c(C(=O)N/N=C/c3ccccc3O)c(C)c2c1	nt	2.4	nt	3.8%	12.4%	3.55µM*
CCOc1ccc(-n2c(O)c(N=Nc3c(C)n(C)n(-c4ccccc4)c3=O)c(=O)[nH]c2=O)cc1	-91.2*	-89.7*	25.1µM*	1.6%	-0.7%	-1.9%
CC(C)Oc1ccc(C(=O)Nc2ccc(Cl)c(S(=O)(=O)Nc3ccc(Cl)cc3)c2)cc1	-7.3	-5.3	-3.1%	-10.6%	9.1%	?
COc1ccc(C(=O)c2nc3ccccc3n2C(C)C)cc1	-0.7	8.8	2.6%	0.4%	-11.0%	29.0%
C[C@@H](NC(=O)c1nc[nH]c1C(=O)NCc1ccc(CNC(=O)OC(C)(C)C)cc1)c1ccccc1	1.9	-10.3	-13.6%	-6.6%	-17.6%	-9.9%
C=CCN1C(=O)NC(=O)/C(=C/c2cc3c4c(c2)CCCN4CCC3)C1=O	0.7	-8.5	28.2µM*	4.3%	-0.6%	2.3%
O=C1N[C@H](Cc2ccccc2)COC(=O)[C@@H](Cc2ccc(F)cc2)C/C=C\C[C@H]1CC(=O)N(CCO)Cc1ccccc1	-0.2	-3.0	-0.9%	3.6%	6.0%	?
Nc1c(C(=O)NCc2ccco2)c2nc3ccccc3nc2n1Cc1ccccc1	nt	3.7	31.0%	0.2%	-17.9%	7.8%
COC(=O)c1cc(=O)n(Cc2ccco2)c(=Nc2ccc(F)c(Cl)c2)s1	-4.2	-8.1	nt	2.2%	7.5%	10µM*
O=C(N[C@H]1C/C=C\C[C@H](CC(=O)N(CCO)Cc2ccccc2)C(=O)NC[C@H](c2ccccc2)OC1=O)OCC1c2ccccc2-c2ccccc21	3.8	9.1	-8.9%	3.0%	11.7%	-25.0%
CCO[C@H]1OC(C(=O)N2CCN(Cc3ccc4c(c3)OCO4)CC2)=C[C@@H](c2ccc(Br)cc2)[C@@H]1CCCO	-10.6	-11.5	-13.9%	-1.9%	-20.5%	?
NC(Cc1cc(O)c(O)cc1O)C(=O)O (centres undefined)	nt	nt	0.159µM*	?	-20.5%	nt
